Results filed as inconclusive are left out. Where a call stands in place of a potency, no number is given. Calls of active or inactive are those of the source. Calls follow the shape of the dose curve; as a rule, active = well fitted inhibition curve with a large enough effect; inconclusive = small, poorly fitted or top-dose-only effect; inactive = no such curve, though single readings can be large or run the other way.

Data on 40 compounds can be found in PubChem BioAssay (NCATS).
Potency is read from the fitted curve at half-maximal effect.

This assay relates to Zika virus NS2B-NS3 protease (linked construct). In words: Primary screen NINDS Rhodamine qHTS for Zika virus inhibitors (AID 1347160). Also: nearly all actives have a fitted effect of over 55% in size. As to conditions: purified NS2B-NS3 protease, Rhodamine110 substrate fluorescence; series mostly up to 57.1 µM. The text has this:
Avindra Nath, Ph.D., National Institute of Neurological Disorders and Stroke (NINDS), Bethesda, MD
Radhakrishnan Padmanabhan, Ph.D., Georgetown University (GU), Washington D.C.
Zika Virus causes congenital defects, including microcephaly and is associated with Guillain-Barre syndrome, eningoencephalitis and myelitis in infected adult. […] Using a target-based approach, we hope to establish a screening paradigm to uncover novel, cell-active NS2B-NS3 protease (Zika Virus) specific inhibitors from NCATS' collection of small molecules using qHTS.
Four assay panel was created to identify potential Zika Virus inhibitors. Namely, (1) GU unlinked NS2B-NS3 AMC tagged protease qHTS, (2) GU unlinked NS2B-NS3 Rhodamine tagged protease qHTS, (3) NINDS linked NS2B-NS3 AMC tagged protease qHTS, (4) NINDS linked NS2B-NS3 Rhodamine tagged protease qHTS. Active compounds were re-acquired and re-screened to confirm inhibition. Inhibitors were further screened against various confirmatory and counterscreens in dose response format.
Early Translation Branch (ETB)
National Center for Advancing Translational Sciences (NCATS), Rockville, MD
National Institute of Health (NIH), Bethesda, Maryland
For the linked assay, Nath lab (NINDS) provided the purified linked NS2B-NS3 protease which is consists of hydrophilic domain of NS2B linked to the NS3 protease domain by a flexible (-[…]-) linker. Control compound aprotinin is obtained from Thermo Scientific (#78432; Waltham, Massachusetts). Rhodamine110 substrate ([N-Cbz]-Nle-Lys-Arg-Arg-Rhod110-Arg-Arg-Lys-Nle-[N-Cbz]) was purchased from either Genscript or Bachem.
1536-well Protease (Rhodamine110 Substrate) Assay:
Briefly, 3 microL of enzyme (25 nM final concentration), in assay buffer (10 mM Tris-HCl pH 8.0 with 0.01% Tween 20) were dispensed into a 1,536-well solid-bottom black plate (Greiner Bio One, Monroe, NC). Twenty-three nL of compounds (final concentration range 7.28 nM to 114 microM) or control Aprotinin (final concentration range 3.47 nM to 114 microM) were transferred via Wako Pin-tool (Wako Automation, Richmond, VA). Samples were incubated (room temperature, protected from light) for 15 minutes followed by a 1 microL Rhodamine110 substrate addition (1.5 microM final concentration). Plates were then immediately read on a ViewLux High-throughput CCD imager (PerkinElmer, Waltham, MA) equipped with FITC fluorescence optics (480(20) nm excitation, 540(25) nm emission), then incubated (room temperature, protected from light) for 15 minutes (~15% conversion). The change in fluorescence intensity over the 15-minute reaction period was normalized against no-inhibitor and no-enzyme controls and the resulting percent inhibition data were fitted to a 4-parameter Hill equation. Aprotinin was used as intraplate control.
For `C/C=C(\C)C(=O)OC1CC2C(C)(C)OC(=O)CC(OC(C)=O)C2(C)C2CC(OC(=O)C(C)C)C3(C)C(c4ccoc4)CC4OC43C12C` (stereo not given), the Potency result was “inactive”.
Same read-out and setting: the value for `CC(C)C1(OO)C=C2C(=O)CC3C(C)(C(=O)O)CCCC3(C)C2CC1` (stereo not given) was “inactive”; that for `CC12CCC3C(CCC4(O)CC(O)CCC34C=O)C1(O)CCC2C1=CC(=O)OC1` (stereo not given) was “inactive”.
Consider `C=CC(C)(O)CC/C=C(\C)C(=O)O[C@H]1[C@H](O)[C@@H](CO)O[C@@H](OC(=O)[C@]23CCC(C)(C)CC2C2=CCC4[C@@]5(C)CC[C@H](O[C@@H]6O[C@H](CO[C@@H]7OC[C@H](O)[C@H](O)[C@H]7O[C@@H]7OC[C@@H](O)[C@H](O)[C@H]7O)[C@@H](O)[C@H](O)[C@H]6O)C(C)(C)C5CC[C@@]4(C)[C@]2(C)CC3)[C@@H]1OC1OC(C)C(O[C@@H]2OC[C@@H](O)[C@H](O[C@@H]3OC[C@@H](O)[C@H](O)[C@H]3O)[C@H]2O)C(O)C1O` (stereo not given in full), for which the activity change, negative = inhibition is 33.2% [at 10.7 µM] (inactive).
In the case of `CCC(C)(C#N)O[C@@H]1O[C@H](CO)[C@@H](O)[C@H](O)[C@H]1O` (stereo not given in full), the Potency result was “inactive”.
The same measure, in the same setting: the value for `COC1=CC(=O)O[C@@H](CCc2ccccc2)C1` was “inactive”; that for `CC(=O)OC12C(O)C(C)C3(O)C4C=C(C)C(=O)C4CC(CO)=CC3C1C2(C)C` (stereo not given) was “inactive”; that for `Cn1ncnc1COc1nn2c(-c3c(F)cccc3F)nnc2cc1C1CCC1` was “inactive”.
The same measure, in the same setting: the value for `COC1C(O)C(C)OC(OC2C(CO)O[C@@H](O[C@@H]3CC4CCC5C(CC[C@]6(C)[C@@H](C7=CC(=O)OC7)CC[C@]56O)[C@@]4(C)[C@H](O)C3)C(O)C2O)C1O` (stereo not given in full) was “inactive”; that for `C[C@@H]1C(=O)O[C@H]2[C@H](O)[C@@]34[C@@H]5OC(=O)[C@@]3(O[C@@H]3OC(=O)[C@@H](O)[C@@]34[C@H](C(C)(C)C)[C@H]5O)[C@@]12O` was “inactive”.
On the same count and under the same terms, the value for `CC(C)(O)[C@H]1O[C@H]2CC[C@@]3(C)[C@@](O)(CC[C@H]4Cc5c([nH]c6ccccc56)[C@@]43C)C2=CC1=O` was “inactive”.
On to `CCc1[nH]c2ccc(OC)cc2c1CCN(C)C`, for which the Potency entry is “inactive”.
Still for that read-out and setting: the value for `Cc1c(Cl)cccc1S(=O)(=O)Nc1nc(CC(=O)N2CCN(C)CC2)cs1` was “inactive”; that for `C1=C2CCCN[C@H]2[C@@H]2C[C@H]1[C@H]1CCCCN1C2` was “inactive”; that for `CC(=O)OC1CC(O)C(C)(C)C2CC(OC(C)=O)C3(C)C(CCC4(C)C(c5ccoc5)C(=O)C5OC543)C12C` (stereo not given) was “inactive”.
Still for that read-out and setting: the value for `OC1(c2ccc(Cl)cc2)c2ccccc2C2=NCCN21` (stereo not given) was “inactive”; that for `CN1[C@@H]2CC[C@H]1CC(OC(=O)C1C=Nc3ccccc31)C2` (stereo not given in full) was “inactive”; that for `C=C(C)[C@H]1O[C@H]2CC[C@@]3(C)[C@@](O)(CC[C@H]4[C@@H]5OC(C)(C)[C@H]6C[C@@H]7C(=C)Cc8c(Cl)cc9[nH]c(c5c9c8[C@@]76O)[C@@]43C)[C@]23O[C@@H]3[C@H]1O` was “inactive”.
On the same count and under the same terms, the value for `CO[C@@H]1[C@H](O)[C@@H](O[C@@H]2C[C@H]3CC[C@@H]4C(CC[C@]5(C)[C@@H](C6=CC(=O)OC6)CC[C@]45O)[C@@]3(C)[C@H](O)C2)O[C@H](C)[C@@H]1O[C@@H]1O[C@H](CO)[C@@H](O)[C@H](O)[C@H]1O` (stereo not given in full) was “inactive”; that for `CC(C)(C)c1cc(C(C)(C)C)c2c(c1)C(O)(C(F)(F)F)C(=O)O2` (stereo not given) was 12.6 µM (active); that for `CO[C@H]1[C@H](O)[C@H](O[C@H]2CC[C@]3(C)C4CC[C@]5(C)[C@H](C6=CC(=O)OC6)CC[C@]5(O)C4CC[C@@H]3C2)O[C@@H](C)[C@@H]1O` (stereo not given in full) was “inactive”.
For `COc1c(C(C)C)cc2c(c1O)[C@@]1(C(=O)O)CCCC(C)(C)C1CC2` (stereo not given in full), the Potency result was “inactive”.
The same measure, in the same setting: the value for `CC(C)[C@@H](CN1CC[C@@](C)(c2cccc(O)c2)[C@@H](C)C1)NC(=O)[C@H]1Cc2ccc(O)cc2CN1` was “inactive”; that for `CC(=O)OC1CC(O)C2(C)C(CC(OC(C)=O)C3(C)C2CCC2(C)C(c4ccoc4)C(=O)C4OC423)C1(C)C` (stereo not given) was “inactive”.
Same read-out and setting: the value for `Cc1cn(C[C@H](N)C(=O)O)c(=O)n(Cc2cc(-c3ccccc3)sc2C(=O)O)c1=O` was “inactive”.
The same measure, in the same setting: the value for `CN1CCC[C@@H]1Cc1c[nH]c2ccc(Nc3ncccc3[N+](=O)[O-])cc12` was “inactive”.
On to `CC1C/C=C/C(O)C(O)CC/C=C/c2cc(O)cc(O)c2C(=O)O1` (stereo not given), for which the Potency result is “inactive”.
For `CN(C(=O)Cc1ccccc1)C(CN1CCCC1)c1ccccc1` (stereo not given), the Potency result was “inactive”.
On the same count and under the same terms, the value for `Cc1cccc(NC(=O)N[C@@H]2N=C(c3ccccc3)c3ccccc3N(C)C2=O)c1` was “inactive”.
Turning to `Oc1ccc2c3c1O[C@H]1[C@H](N(CCCl)CCCl)CC[C@@]4(O)[C@@H](C2)N(CC2CC2)CC[C@]314`, the outcome was “inactive [at 10.7 µM]”.
Take `CC[C@H]1CN2CC[C@H]1C[C@@H]2[C@@H](O)c1ccnc2ccc(OC)cc12`: the Potency result was “inactive”.
On the same count and under the same terms, the value for `CC1=C2C[C@H]3[C@@H](CC=C4C[C@@H](O)CC[C@@]43C)[C@@H]2CC[C@]12O[C@@H]1C[C@H](C)CN[C@H]1[C@H]2C` was “inactive”; that for `COC1CC(OC2CCC3(C)C(CCC4C3CCC3(C)C(C5=CC(=O)OC5)C(OC(C)=O)CC43O)C2)OC(C)C1OC1OC(CO)C(O)C(O)C1O` (stereo not given) was “inactive”.
Turning to `COc1ccccc1CN[C@H]1C2CCN(CC2)[C@H]1C(c1ccccc1)c1ccccc1`, the Potency result was “inactive”.
On the same count and under the same terms, the value for `C/C=C(\C)C(=O)OC1CC2C(CC=C3CC(OC4CC(OC)C(OC5CC(OC)C(OC6OC(C)C(OC7OC(CO)C(O)C(O)C7O)C(OC)C6O)C(C)O5)C(C)O4)CCC32C)C2(O)CCC(C(C)=O)C12C` (stereo not given) was “inactive”.
Regarding `CC(=O)O[C@H]1C[C@@H](OC(C)=O)C(C)(C)C2C[C@@H](O)[C@]3(C)C(CC[C@@]4(C)[C@H](C5=CC(=O)OC5O)C[C@H]5O[C@]543)[C@]21C` (stereo not given in full), the Potency entry is “inactive”.
For the compound `COC1C(O)C(OC2CCC3(C=O)C(CCC4C3CCC3(C)C(C5=CC(=O)OC5)CCC43O)C2)OC(C)C1OC1OC(CO)C(O)C(O)C1O` (stereo not given), the Potency entry was “inactive”.
Take `C=C1[C@@H]2CC[C@@]3(C)[C@H](c4ccoc4)OC(=O)C[C@]13O[C@H]1CC(=O)C(C)(C)[C@H](C(OC(C)=O)C(=O)OC)[C@]12C` (stereo not given in full): the Potency entry was “inactive”.
Still for that read-out and setting: the value for `Clc1ccc(N2C[C@H]3CC[C@@H](C2)N3)nn1` was “inactive”.
Same read-out and setting: the value for `CN1C(=O)c2ccccc2NC(=O)[C@]12O[C@@H]2c1ccccc1` was “inactive”.
